Measured values as given in PubChem BioAssay (EPA / NIEHS).
“And” between values parts separate entries of the source, which are not always exact repeats. Equal values may be shown once. A structure can be active in one record and inactive in another. The source made the active and inactive calls. Rule for the calls: active = hit-call score of the fitted dose curve at least 0.9, where 1 is the maximum; inactive = score below 0.9.

Experiment: ATG_PBREM_CIS: Attagene CIS-FACTORIAL HepG2 Assay for human Phenobarbital-responsive Enhancer Module (PBREM) (AID 2282955)
Details: HepG2 PBREM cis-reporter, Attagene multiplexed transcription; actives raise or lower the signal
Method: ATG_CIS is a cell-based, multiplexed-readout assay that uses HepG2, a human liver cell line, with measurements taken at 24 hours after chemical dosing in a 24-well plate.ATG_PBREM_CIS is one of 52 assay component(s) measured or calculated from the ATG_CIS assay. It is designed to make measurements of mRNA induction, a form of inducible reporter, as detected with fluorescence intensity signals by Reverse transcription polymerase chain reaction (RT-PCR) and Capillary electrophoresis technology.Data from the assay component ATG_PBREM_CIS was analyzed into 1 assay endpoint. This assay endpoint, ATG_PBREM_CIS, was analyzed with bidirectional fitting relative to DMSO as the negative control and baseline of activity. Using a type of inducible reporter, measures of mRNA for gain or loss-of-signal activity can be used to understand the reporter gene at the transcription factor-level as they relate to the gene NR1I3. Furthermore, this assay endpoint can be referred to as a primary readout, because this assay has produced multiple assay endpoints where this one serves a reporter gene function. To generalize the intended target to other relatable targets, this assay endpoint is annotated to the nuclear receptor intended target family, where the subfamily is non-steroidal.
Human liver HepG2 cells are transiently transfected with multiple reporter transcription units (MRTUs) in 6-well plates using FuGene 6 reagent (Roche; 3 ml FuGene/1 mg DNA). The MRTU constructs are regulated by a cis-regulating element (promoter). […] A major difference between the CIS and TRANS system is that in CIS activities of endogenous TFs are measured, whereas the TRANS assay evaluates changes in activities of exogenous, chimeric NR-Gal4 proteins. […] At the end of 24 hour incubation, total RNA was isolated using TriZol reagent (Invitrogen). The isolated RNA is then reverse-transcribed using oligo(dT) primer and Mo-MLV reverse transcriptase (Invitrogen) with DNAse I (Ambion) treatment for 30 min. The one-tenth of the produced cDNA was amplified by PCR using Taq DNA polymerase (Invitrogen) and two reporter sequence-specific primers. The PCR products were fluorescently labeled by primer extension with 6-arboxyfluorescein (6-FAM) 5'-labeled reporter sequence-specific primer (2 min at 95 C, 20 s at 68 C and 10 min at 72 C) and these products were digested with 5U of HpaI (New England Biolabs) for 2h at 37 C. The fragments were purified using Qiaquick PCR columns (Qiagen), analyzed on an ABI 3130xL genetic analyzer (Applied Biosystems) with peak positions identified by using a set of X-rhodamine (ROX)-labeled MapMarker1000 molecular weight standards (BioVentures). The raw capillary electrophoresis data was processed using Attagraph software (Attagene).
For O=C(O)C(F)(F)C(F)(F)C(F)(F)C(F)(F)C(F)(F)F, the outcome was “inactive”. For Cc1ccccc1[N+](=O)[O-], the outcome was “inactive”. In the case of CC(C)(c1ccccc1)c1ccc(O)cc1, the AC50 is reported as 33.4 µM (active) and the outcome is reported as “inactive”. In the case of CCC(C)(c1ccc(O)cc1)c1ccc(O)cc1, the outcome is reported as “inactive” and the AC50 is reported as 1.17 µM (active). For NS(=O)(=O)C(F)(F)C(F)(F)C(F)(F)C(F)(F)C(F)(F)C(F)(F)C(F)(F)C(F)(F)F, the AC50 was 46.7 µM (active) and 33.8 µM (active) and the outcome was “inactive”. With c1cc2ccc3cccc4ccc(c1)c2c34 the outcome was “inactive”. With Cc1cc2c3c(c1)C(c1ccccc1)=N[C@@H](NC(=O)c1ccncc1)C(=O)N3CC2 the AC50 was 3.47 µM (active). With C[C@]12CCC(=O)C=C1CC[C@@H]1[C@@H]2CC[C@]2(C)C(=O)CC[C@@H]12 the outcome was “inactive”. With Oc1c(Cl)c(Cl)c(Cl)c(Cl)c1Cl the outcome was “inactive” and the AC50 was 18.1 µM (active) and 7.11 µM (active). With Nn1cnnc1 the outcome was “inactive”. In the case of CCC(C)c1cc([N+](=O)[O-])cc([N+](=O)[O-])c1O (stereo not given), the outcome is reported as “inactive”. In the case of CCC(=O)O[C@H]1CC[C@H]2[C@@H]3CCC4=CC(=O)CC[C@]4(C)[C@H]3CC[C@]12C, the AC50 is reported as 136 µM (active) and 100 µM (active) and the outcome is reported as “inactive”. In the case of CC(C)C(=O)OCC(C)(C)C(OC(=O)C(C)C)C(C)C (stereo not given), the outcome is reported as “inactive”. For Cc1ccccc1O, the outcome was “inactive”. For C=CC(=O)NCNC(=O)C=C, the outcome was “inactive”. For Oc1ccc(Cl)cc1Cl, the outcome was “inactive”. In the case of O=S(=O)(O)C(F)(F)C(F)(F)C(F)(F)C(F)(F)F, the outcome is reported as “inactive”. In the case of CCCCCCOC(=O)c1ccccc1C(=O)OCCCCCC, the outcome is reported as “inactive”. With CCOC(=O)C(O)(c1ccc(Cl)cc1)c1ccc(Cl)cc1 the outcome was “inactive”. In the case of O=C(O)C(F)(F)C(F)(F)C(F)(F)C(F)(F)C(F)(F)C(F)(F)C(F)(F)C(F)(F)C(F)(F)F, the outcome is reported as “inactive”. With CCCN(CCC)N=O the outcome was “inactive”. In the case of Cc1cc(-c2ccc(N)c(C)c2)ccc1N, the outcome is reported as “inactive”. In the case of CO/C=C(/C(=O)OC)c1ccccc1COc1cccc(C(F)(F)F)n1, the outcome is reported as “inactive”. For COc1ccc(O)c(C(C)(C)C)c1, the AC50 was 25.7 µM (active). In the case of CC1=C2C[C@H]3[C@@H](CC=C4C[C@@H](O)CC[C@@]43C)[C@@H]2CC[C@]12O[C@@H]1C[C@H](C)CN[C@H]1[C@H]2C, the outcome is reported as “inactive”. With CCCCCCCCOC(=O)c1ccccc1C(=O)OCCCCCCCC the outcome was “inactive”. In the case of C1CC2OC2CC1C1CO1 (stereo not given), the outcome is reported as “inactive”. In the case of Sc1ccccc1, the outcome is reported as “inactive”. For CN(C)c1nc(=O)n(C2CCCCC2)c(=O)n1C, the outcome was “inactive”. For CCC(C)(CC)c1cc(NC(=O)c2c(OC)cccc2OC)on1, the AC50 was 1.43 µM (active). With CCCCCCCCCC[N+](C)(C)CCCCCCCCCC the outcome was “inactive”. For CC#Cc1cc(C)nc(Nc2ccccc2)n1, the outcome was “inactive”. In the case of Nc1ccc(-c2ccc(N)cc2)cc1, the outcome is reported as “inactive”. In the case of C[C@]12CCC(=O)C=C1CC[C@@H]1[C@@H]2CC[C@@]2(C)[C@H]1CC[C@]2(C)O, the outcome is reported as “inactive”. For Clc1ccc(Cl)cc1, the outcome was “inactive”.
